The record followed here is PubChem BioAssay AID602123 (The Scripps Research Institute Molecular Screening Center, 2011).

Molecules are shown by their SMILES. Where “and” joins values, the source holds several entries; their conditions need not be identical. Equal entries are not always repeated. Screen size: about 360,000 compounds; about 1,500 (0.42%) were called active. This is one part of a sample in which actives are shown more often than they occur. A number with no mark means an inactive call. Cut-off read from the data, not from the text of the source: active = inhibition above about 13% (passing the limit was not always enough); inactive = the rest.

What is called inhibition is the drop in the measured response relative to a control, in per cent.

The assay deals with Lon protease (Escherichia coli (strain K12)) (UniProt P0A9M0). The experiment in a line: E. coli eLon protease inhibition – biochemical, fluorescence polarization, primary screen (AID 602123).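 Note: 0% = enzyme with probe and DMSO and 100% = no enzyme.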 The note with it: purified E. coli Lon protease, at 7.94 µM, hits give high values. On the technique in general: In fluorescence polarisation assays a small probe gives low polarisation when free and higher when bound to something large.
Chain of Lon protease (Escherichia coli (strain K12)) (P0A9M0 whole entry, looked up): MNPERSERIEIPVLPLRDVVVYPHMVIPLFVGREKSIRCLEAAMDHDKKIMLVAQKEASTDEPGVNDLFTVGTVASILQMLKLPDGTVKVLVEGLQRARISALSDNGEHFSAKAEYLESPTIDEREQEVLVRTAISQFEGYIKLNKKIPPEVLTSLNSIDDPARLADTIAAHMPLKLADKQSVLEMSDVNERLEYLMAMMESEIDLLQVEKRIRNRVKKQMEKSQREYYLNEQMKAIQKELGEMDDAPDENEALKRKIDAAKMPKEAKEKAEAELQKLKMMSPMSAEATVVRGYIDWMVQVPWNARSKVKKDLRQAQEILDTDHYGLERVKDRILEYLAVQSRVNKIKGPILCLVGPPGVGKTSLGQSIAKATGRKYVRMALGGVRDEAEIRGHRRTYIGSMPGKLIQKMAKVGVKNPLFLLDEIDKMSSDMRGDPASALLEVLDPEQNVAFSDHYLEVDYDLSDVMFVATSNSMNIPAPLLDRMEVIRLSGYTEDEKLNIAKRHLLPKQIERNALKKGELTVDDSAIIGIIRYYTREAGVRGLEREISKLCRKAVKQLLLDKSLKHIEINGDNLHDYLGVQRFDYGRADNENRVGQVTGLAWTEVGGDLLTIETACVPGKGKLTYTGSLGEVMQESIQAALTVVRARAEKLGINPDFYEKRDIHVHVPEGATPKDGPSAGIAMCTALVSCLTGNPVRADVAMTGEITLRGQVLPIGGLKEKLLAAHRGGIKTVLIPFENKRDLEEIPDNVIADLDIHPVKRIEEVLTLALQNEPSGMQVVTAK
`CCN1CCN(C(=O)CN(C)S(=O)(=O)c2ccc3ccccc3c2)CC1`: the inhibition was -4.47%.
The same measure for `CCOC(=O)NC(=O)C(=CNc1cccc(OC)c1)C(=O)NC(=O)OCC`: -2.26%; for `O=C(CNCCO)NC12CC3CC(CC(C3)C1)C2`: 1.03%.
The same measure for `COc1ccc(CCNC(=O)Nc2ccc3c(c2)c(=O)n(C)n3C)cc1OC`: 7.25%; for `COc1ncnc2c1N=C1CC(C)(C)CC(N)=C1S2`: 65.4% (active).
The same measure for `O=C(/C=C/c1cccc(C(F)(F)F)c1)N1CCN(c2ccccn2)CC1`: 8.73%; for `CC(C)Cc1ccc(-c2cc3nc(NCc4cccc(Cl)c4)ccn3n2)cc1`: -0.63%; for `O=C(Nc1ccn(Cc2ccccc2)n1)c1n[nH]c([N+](=O)[O-])c1Cl`: 1.99%.
On to `COCCCn1c(C(=O)NC2CCCCC2)cc2c(=O)n3cccc(C)c3nc21`, for which the inhibition is -13.7%.
`Cc1ccc(-n2c(=O)c(C#N)cc3c(=O)n4ccccc4nc32)cc1C`: the inhibition was -8.16%.
For `COc1cccc2sc(N(CCCN(C)C)C(=O)CCS(=O)(=O)c3ccccc3)nc12` the value was 22.5% (active).
Take `CCCC(=O)OCC(=O)Nc1cc(Cl)ccc1[N+](=O)[O-]`: the inhibition was 5.89%.
As for `CCOCC(=O)NCc1ccc2c(c1)cc(C)n2C`, the inhibition was 13.8%.
Turning to `CCOCCc1nn2c(=O)cc(CSCC(=O)Nc3cccc(C)c3C)nc2s1`, the inhibition is 4.06%.
For `CCCS(=O)(=O)N1CCC(C(=O)NCCCN(C)Cc2ccccc2)CC1` the value was -3.31%; for `Cc1nc2nc3c(cn2n1)C(=O)CC(c1ccccc1)C3` (centres undefined), 6.37%; for `COc1c(C(C)C)oc2cc3oc(=O)ccc3cc12`, 0.79%.
The same measure for `COc1cc(C(=O)NCc2ccc3c(c2)cc(C)n3C)cc(OC)c1OC`: 24.5% (active); for `Clc1ccc2c(c1)C1=C(C(c3ccncc3)O2)C(c2ccc(Br)cc2)n2ncnc2N1` (centres undefined): 0.69%; for `CCCCCc1ccc(-c2ccc(C(=O)O)cc2)nc1`: -2.2%.
For `O=C(OC1CCOC1=O)c1ccc(-c2nc3ccccc3s2)s1` (centres undefined) the value was -3.38%; for `CN(C)Cc1c(C(=O)N/N=C/c2ccccc2OCc2ccc(F)cc2)nnn1-c1nonc1N`, 18.9% (active); for `CC(C)(C)OC(=O)N1CCC(C(=O)NNC(=O)c2ccc(Cl)cc2Cl)CC1`, -1.59%.
Consider `CCn1cc(C(=O)NCCCN2CCCCCC2)c(=O)c2cc(S(=O)(=O)N3CCc4ccccc4C3)ccc21`, for which the inhibition is 1.65%.
For the molecule `O=C(OCCOc1ccccc1Cl)c1cc(S(=O)(=O)N2CCCCC2)ccc1N1CCOCC1`, the inhibition was -5.06%.
The same measure for `CC1C(c2ccccc2)=[N+]([O-])C2(CCCC2)N1O` (centres undefined): -2.56%; for `O=C1NC[C@@H](CCCCN2CCN(CCc3ccc(O)cc3)C(=O)C2=O)N(CC2CCCCC2)C1=O`: -2.96%.
Turning to `O=C(C1CCN(S(=O)(=O)Cc2ccccc2)CC1)N1CCCc2ccccc21`, the inhibition is -0.35%.
Regarding `Cc1ccc(-c2nc(CS(=O)CC(=O)NC3CCCC3)c(C)o2)cc1` (centres undefined), the inhibition was -12.5%.
The same measure for `COc1ccc(C)cc1S(=O)(=O)Nc1cc2c3c(c1)CCC(=O)N3CCC2`: 0.26%; for `Cc1ccc2c(c1)nnc1nnc(SCC(=O)O)n12`: 62% (active).
For `C[C@H](CO)N1C[C@H](C)[C@@H](CN(C)C(=O)c2cccc(F)c2)Oc2cc(-c3cncnc3)ccc2S1(=O)=O` the value was -3.93%.
For `CN(Cc1cn(Cc2ccc(C(F)(F)F)cc2)nn1)C1CN(Cc2cn(Cc3ccc(C(F)(F)F)cc3)nn2)S(=O)(=O)C1` (centres undefined) the value was 4.67%; for `O=C1CCN(CCCc2ccccc2)CCN1CCO`, 1.45%.
Consider `Cc1sc(NC(=S)NC(=O)c2cccs2)nc1-c1ccc(CC(C)C)cc1`, for which the inhibition was -2.21%.
The same measure for `CCCn1nc(C(=O)OCc2nc(N)nc(Nc3ccccc3C)n2)c2ccccc2c1=O`: -13.7%; for `COc1ccccc1-c1cc2nc(NCc3cccc(Cl)c3)ccn2n1`: 19.1% (active).
With `c1ccc(-c2ccc3c(c2)NC(C2Nc4cc(-c5ccccc5)ccc4O2)O3)cc1` (centres undefined), the inhibition was -3.71%.
The same measure for `COC(=O)c1cccc(C(=O)N2CCC(CCC(=O)NCc3ccc(F)cc3)CC2)c1`: -6.42%; for `COc1cc(NC(=O)COC(=O)c2cnc(C)cn2)c(C)cc1[N+](=O)[O-]`: -4.63%.
Regarding `C[C@]12C=CC(=O)C=C1CC[C@@H]1[C@@H]2C(=O)C[C@@]2(C)[C@H]1CC[C@]2(O)C(=O)CO`, the inhibition is -2.3% and 1.49%.
As for `CC1(C)CC(N2CCN(C(c3ccccc3)c3ccccc3)CC2)=CC(=[N+]2CCCCC2)C1`, the inhibition was -3.99%.
For `O=C(C1CC1)N1N=C(c2ccc(Br)cc2)CC1(O)C(F)(F)F` (centres undefined) the value was -8.02%.
The same measure for `COc1ccc(C(=O)CCc2ccccc2O)c(OC)c1`: -6.58%; for `CCN(CC(=O)NC1CCS(=O)(=O)C1)c1nc(-c2cccnc2)nc2ccccc12` (centres undefined): -4.31%.
The same measure for `C=CCSc1ccc(S(=O)(=O)N2CCN(C)CC2)cn1`: 2.87%; for `COc1ccc(N2CCN(C3CCCCC3NS(=O)(=O)c3ccccc3)CC2)cc1` (centres undefined): 17.2% (active); for `COCCNC(=O)CN(Cc1ccco1)C(=O)CCC(=O)Nc1nccs1`: -1.88%.
Consider `COc1ccc(C2CC(c3cccs3)Nc3nnnn32)cc1` (centres undefined), for which the inhibition is -1.58%.
The same measure for `Cc1cccn2c(=O)c3cc(C#N)c(=O)n(CCCN4CCOCC4)c3nc12`: -13.8%.
The same measure for `CSCCC(NS(=O)(=O)/C=C/c1ccccc1)C(=O)N1CCC(C)CC1` (centres undefined): -1.94%; for `CCOC(=O)N1CCC(NC(=O)Cc2cn(C)c3ccccc23)CC1`: 15.9% (active).
The same measure for `CCNc1nc(N)nc(-c2cc(Cl)ccc2OC)n1`: -13.4%; for `CCN(CC)C(=O)CSc1nnc(-c2cnccn2)n1-c1ccc(C)cc1`: -8.84%.
For `Nc1cc(=O)n(Cc2ccccc2)c(=O)n1Cc1ccccc1`, the inhibition was -0.35%.
For `COc1ccc2oc(C(=O)NCC(Cc3ccccc3)N(C)C)c(C)c2c1` (centres undefined) the value was 1.71%.
The same measure for `Cc1coc2c(O)cc3c(c12)OC1(N2CCCCC2)C(=O)NCCCC31` (centres undefined): 29.9% (active); for `O=C(COC(=O)CNS(=O)(=O)c1ccccc1)NC12CC3CC(CC(C3)C1)C2`: -4.78%; for `CCN1C(=O)[C@H]2[C@@H](c3ccc(-c4ccc(F)cc4)cc3)N[C@@](Cc3ccccc3)(C(=O)OC)[C@H]2C1=O`: -0.32%.
Take `CCOc1ccc(CCN2C(=S)N([C@@H](CC(C)C)CN3CCC[C@@H]3CN3C(=S)NC[C@@H]3Cc3ccc(O)cc3)C[C@@H]2Cc2ccc(O)cc2)cc1`: the inhibition was 1.84%.
The same measure for `COc1nc(N(C)C)nc(N2CC(=O)N(CCNS(=O)(=O)c3ccc(C)cc3)C2=N)n1`: -0.47%; for `Cc1ccc(CNC(=O)CCN2C(=O)[C@@H]3Cc4ccccc4CN3C2=O)cc1`: 1.97%; for `COc1c(C(=O)N2CCCC2)ccc2ccccc12`: -2.3%.
Take `COc1ccc(CCNC(=O)Cn2c(=O)n(CC3CCCO3)c(=O)c3ccccc32)cc1OC` (centres undefined): the inhibition is -3.69%.
As for `Oc1ccc(N=Cc2sc3ccccc3c2Cl)cc1`, the inhibition was 32.3% (active).
Regarding `CC1(C)NC(=O)N(CC(=O)Nc2ccc(-c3ccccc3)cc2)C1=O`, the inhibition was -5.51%.
Regarding `CC(C)(C(=O)N1CCC1(C)C(=O)NS(=O)(=O)c1ccc(Br)cc1)c1ccccc1` (centres undefined), the inhibition was -2.78%.
Consider `Cc1ccc2cccc(S(=O)(=O)N3CCN(c4ccccc4F)CC3)c2n1`, for which the inhibition was 1.99%.
The same measure for `O=C(COC(=O)c1c2c(nc3ccccc13)CCCC2)c1ccc(Br)s1`: -4.86%; for `Nc1ccccc1/C=N\N=C/c1ccccc1N`: 25.9% (active); for `CCN(CC)Cc1c(C(=O)N/N=C/c2cccc(OCc3ccc(F)cc3)c2)nnn1-c1nonc1N`: 5.3%.
For the molecule `Cc1ccc(S(=O)(=O)CCC(=O)OCC(=O)N(C)Cc2ccccc2)cc1`, the inhibition was 5.85%.
For `COc1ccc(NC(=O)CC2C(=O)OCC3CCCCN32)cc1Cl` (centres undefined) the value was 1.67%; for `C/C(=N\NC(=O)c1ccc(C)cc1)C1C(=O)c2ccccc2C1=O`, 3.32%.
With `O=C(COC(=O)c1ccccc1C(=O)N1CCN(c2ccccc2)CC1)NCc1ccccc1`, the inhibition was 23% (active).
For the molecule `O=C(CN1CCCSc2ccccc21)N1CCN(S(=O)(=O)c2ccccc2)CC1`, the inhibition is 4.26%.
For `Cc1ccc2nc(N3C(=O)C(O)=C(C(=O)c4ccco4)C3c3cccc(O)c3)sc2c1` (centres undefined) the value was -1.95%.
The same measure for `CC(=O)c1cccc(OCC(=O)OCC(=O)Nc2cc(S(=O)(=O)N3CCCCC3)ccc2C)c1`: 7.88%; for `O=C1C2C3C=CC(C4CC34)C2C(=O)N1/N=C/c1ccc(-c2ccccc2[N+](=O)[O-])o1` (centres undefined): 15.8% (active); for `Cc1cc(-c2nnc(CCC(=O)NC(c3ccccc3)c3ccccc3)o2)no1`: 5.3%.
The same measure for `CCN(CC)CCCNC(=O)c1cn(C)c2ccc(S(=O)(=O)N(C)C3CCCCC3)cc2c1=O`: 21.3% (active); for `COCc1cc(C(C)=O)ccc1OC`: -3.49%.
Take `CCN(CC(=O)Nc1ccc2c(c1)OCO2)S(=O)(=O)c1ccccc1`: the inhibition was 7.87%.
On to `CCN(CCCCOC(=O)c1ccc(OC)c(OC)c1)C(C)Cc1ccc(OC)cc1` (centres undefined), for which the inhibition was -2.66%.
The same measure for `O=C(NCCOc1cccnc1)c1ccc(OC2CCN(Cc3ccccn3)CC2)cc1`: 6.74%; for `Cc1ccc2nc(-c3ccco3)c(Cc3cccc(Cl)c3)n2c1`: -7.22%; for `O=C(NCCc1ccco1)C(=O)NCCC1CCCCN1S(=O)(=O)c1ccccc1` (centres undefined): 0.36%.
For `COc1cccc2c1C(=O)c1c(O)c3c(c(O)c1C2=O)CC(O)(C(C)=NNC(=O)c1ccc(Cl)c(Cl)c1)CC3OC1CC(N)C(O)C(C)O1` (centres undefined) the value was 636% [above what the read-out allows, likely interference] (active).
The same measure for `Cc1cccc(NC(=O)COC(=O)CCc2ccccc2)c1C`: -6.48%.
